Measured values from PubChem BioAssay (NCI).
The panel holds about 79,000 compounds, 15% with a hit somewhere; the sample as a whole holds those more often. Activity calls are given as the source filed them. No stated cut-off is given here; in the data, active means growth inhibition above about 70%; inactive means the rest.

Columns and labels:
[1] = NCI Yeast Anticancer Drug Screen. Data for the wt1 strain (AID 149);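 further: 0% = growth of vehicle-treated wt1 cultures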; conditions: S. cerevisiae wt1 strain (SPY 50644) growth inhibition, hits give high values
How it was run: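 Readout: yeast growth inhibition, normalised to vehicle controls, in the wt1 strain exposed to test compounds.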

[2] = NCI Yeast Anticancer Drug Screen. Data for the rad50EPP+ strain (AID 151);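 further: 0% = growth of vehicle-treated control cultures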; conditions: S. cerevisiae rad50 mutant strain, hits give high values
How it was run: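 Compounds were applied to the rad50EPP+ yeast strain, which bears a defined DNA repair alteration, and growth inhibition was determined relative to vehicle-treated cultures.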

[3] = NCI Yeast Anticancer Drug Screen. Data for the mgt1 strain (AID 153); conditions: S. cerevisiae mgt1 mutant growth inhibition, hits give high values
How it was run: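 Strain: mgt1 yeast, one of a set carrying defined DNA damage repair or cell cycle control alterations. Compound-treated growth compared with vehicle.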

[4] = NCI Yeast Anticancer Drug Screen. Data for the rad50 strain (AID 155);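 further: 0% = growth of vehicle-only cultures of the same strain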; conditions: S. cerevisiae rad50 strain growth inhibition, hits give high values
How it was run: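 Compounds were tested on a yeast strain with an engineered DNA damage repair alteration; the reported value is growth inhibition normalised to vehicle treatment.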

[5] = NCI Yeast Anticancer Drug Screen. Data for the mec2-1 strain (AID 157); conditions: S. cerevisiae mec2-1 strain, hits give high values
How it was run: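 Strain: mec2-1 (DNA repair/cell cycle alteration). Compound exposure, then growth measured; inhibition expressed relative to vehicle.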

[6] = NCI Yeast Anticancer Drug Screen. Data for the rad14 strain (AID 159);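 further: 0% = growth of vehicle-treated control cultures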; conditions: S. cerevisiae rad14 strain growth inhibition, hits give high values
How it was run: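 Compound-treated yeast with a defined DNA-repair lesion; growth inhibition normalised to vehicle-treated cultures.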

[7] = NCI Yeast Anticancer Drug Screen. Data for the sgs1 mgt1 strain (AID 161);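 further: 0% = growth of cultures given vehicle only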; conditions: S. cerevisiae sgs1 mgt1 strain, hits give high values
How it was run: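 Mutant yeast exposed to compound; growth scored against vehicle-only wells.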

[8] = NCI Yeast Anticancer Drug Screen. Data for the cln2 rad14 strain (AID 165);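 further: 0% = growth equal to vehicle treated cultures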; conditions: S. cerevisiae cln2 rad14 strain, hits give high values
How it was run: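 Compounds are applied to the cln2 rad14 yeast strain, and growth is then compared with that of vehicle-treated cultures to give inhibition.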

[9] = NCI Yeast Anticancer Drug Screen. Data for the bub3 strain (AID 167); conditions: S. cerevisiae bub3 mutant strain, hits give high values
How it was run: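 Growth of a checkpoint-deficient yeast mutant is measured after compound exposure. Values represent inhibition relative to vehicle.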

[10] = NCI Yeast Anticancer Drug Screen. Data for the wt2 strain (AID 169);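 further: 0% = growth of vehicle-treated yeast cultures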; conditions: S. cerevisiae wt2 strain growth inhibition, hits give high values
How it was run: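 This strain belongs to a panel of yeast strains with defined genetic alterations in DNA damage repair or cell cycle control. Compounds are applied, and growth inhibition is measured against vehicle-treated cultures.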

[11] = NCI Yeast Anticancer Drug Screen. Data for the mlh1 strain (AID 171);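 further: 0% = growth of vehicle-treated control cultures of the same strain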; conditions: S. cerevisiae mlh1 strain growth inhibition, hits give high values
How it was run: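 Growth of the mutant yeast strain after compound exposure, expressed as inhibition relative to vehicle-only controls.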

[12] = NCI Yeast Anticancer Drug Screen. Data for the sgs1 strain (AID 173);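 further: 0% = growth of vehicle-only control cultures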; conditions: S. cerevisiae sgs1 mutant, hits give high values
How it was run: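 Growth of a yeast strain bearing a defined genetic alteration is measured after compound treatment. Inhibition is expressed relative to vehicle-only controls.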

[13] = NCI Yeast Anticancer Drug Screen. Data for the mlh1 rad18 strain (AID 175); conditions: S. cerevisiae mlh1 rad18 strain growth inhibition, hits give high values
How it was run: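 Read-out is yeast growth inhibition, calculated against vehicle-only controls. The compound was applied to a strain engineered with DNA damage repair alterations.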

[14] = NCI Yeast Anticancer Drug Screen. Data for the rad18 strain (AID 177); conditions: S. cerevisiae rad18 mutant growth inhibition, hits give high values
How it was run: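 Growth of the mutant yeast strain after compound exposure, normalised to vehicle-only cultures.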

[15] = NCI Yeast Anticancer Drug Screen. Data for the CLN2oe strain (AID 163);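 further: 0% = growth of vehicle-only control cultures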; conditions: S. cerevisiae CLN2oe strain, hits give high values
How it was run: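 Growth of a genetically modified yeast strain is measured after compound exposure and compared with cultures given vehicle alone.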

[16] = at 5.0 µM (retest, dose inferred, filed as 0.5)
[17] = at 50.0 µM (retest, dose inferred, filed as 5.0)

Measured: growth inhibition

CC(C)(C)[Si](C)(C)OCC1OC(n2cnc3c(N)ncnc32)C2OC(=S)OC12 (stereo not drawn)
active: [4]; at 100.0 µM 98% | [6]; at 100.0 µM 96% | [8]; [17] 98% | [12]; at 100.0 µM 80% | [14]; at 100.0 µM 86%
inactive: [1]; at 1.2 µM 1% | [1]; at 3.7 µM -1% | [1]; at 11.0 µM 0% | [1]; at 33.0 µM 2% | [1]; at 100.0 µM 17% | [2]; at 1.2 µM -5% | [2]; at 3.7 µM -6% | [2]; at 11.0 µM -3% | [2]; at 33.0 µM 3% | [2]; at 100.0 µM 8% | [3]; at 1.2 µM -1% | [3]; at 3.7 µM 0% | [3]; at 11.0 µM 0% | [3]; at 33.0 µM -29% | [3]; at 100.0 µM 14% | [4]; at 1.2 µM -1% | [4]; at 3.7 µM 5% | [4]; [16] 5% | [4]; at 11.0 µM -19% | [4]; at 33.0 µM 17% | [4]; [17] 45% | [4]; at 50.0 µM 4.45% | [5]; at 1.2 µM 0% | [5]; at 3.7 µM 2% | [5]; [16] 5% | [5]; at 11.0 µM 2% | [5]; at 33.0 µM 7% | [5]; [17] 56% | [5]; at 50.0 µM 40% | [5]; at 100.0 µM 28% | [6]; at 1.2 µM 0% | [6]; at 3.7 µM 2% | [6]; at 11.0 µM 3% | [6]; at 33.0 µM 11% | [7]; [16] 5% | [7]; [17] 29% | [7]; at 50.0 µM 11.6% | [8]; [16] 3% | [8]; at 50.0 µM -15.6% | [9]; at 1.2 µM 0% | [9]; at 3.7 µM 2% | [9]; [16] -42% | [9]; at 11.0 µM 3% | [9]; at 33.0 µM 3% | [9]; [17] 3% | [9]; at 50.0 µM 48.4% | [9]; at 100.0 µM 10% | [10]; at 1.2 µM -1% | [10]; at 3.7 µM 9% | [10]; at 11.0 µM 1% | [10]; at 33.0 µM 2% | [10]; at 100.0 µM 36% | [11]; at 1.2 µM -1% | [11]; at 3.7 µM -2% | [11]; at 11.0 µM -3% | [11]; at 33.0 µM 0% | [11]; at 100.0 µM 37% | [12]; at 1.2 µM -1% | [12]; at 3.7 µM 2% | [12]; at 11.0 µM 4% | [12]; at 33.0 µM 14% | [13]; [16] 7% | [13]; [17] 22% | [13]; at 50.0 µM 48.1% | [14]; at 1.2 µM -1% | [14]; at 3.7 µM 1% | [14]; at 11.0 µM 6% | [14]; at 33.0 µM 22%

CSc1ccc2c(c1)C(N1CCN(C)CC1)Cc1ccccc1S2 (stereo not drawn)
inactive: [1]; at 1.2 µM -58% | [1]; at 3.7 µM -61% | [1]; at 11.0 µM -57% | [1]; at 33.0 µM -6% | [2]; at 1.2 µM -27% | [2]; at 3.7 µM -45% | [2]; at 11.0 µM -37% | [2]; at 33.0 µM -4% | [3]; at 1.2 µM -33% | [3]; at 3.7 µM -31% | [3]; at 11.0 µM -49% | [4]; at 1.2 µM -34% | [4]; at 3.7 µM -47% | [4]; [16] 28% | [4]; at 11.0 µM -25% | [4]; [17] 67% | [5]; at 1.2 µM -75% | [5]; at 3.7 µM -83% | [5]; [16] 15% | [5]; at 11.0 µM -4% | [6]; at 1.2 µM -55% | [6]; at 3.7 µM -36% | [6]; at 11.0 µM 5% | [15]; at 1.2 µM -17% | [15]; at 3.7 µM 5% | [15]; at 11.0 µM 13% | [15]; at 33.0 µM 52% | [9]; at 1.2 µM -68% | [9]; at 3.7 µM -46% | [9]; at 11.0 µM 14% | [10]; at 1.2 µM -59% | [10]; at 3.7 µM -35% | [10]; at 11.0 µM -46% | [10]; at 33.0 µM 6% | [11]; at 1.2 µM -67% | [11]; at 3.7 µM -68% | [11]; at 11.0 µM -37% | [12]; at 1.2 µM -34% | [12]; at 3.7 µM -84% | [12]; at 11.0 µM -27% | [13]; [16] 35% | [14]; at 1.2 µM -44% | [14]; at 3.7 µM -72% | [14]; at 11.0 µM -44%
active: [1]; at 100.0 µM 99% | [2]; at 100.0 µM 91% | [3]; at 33.0 µM 74% | [3]; at 100.0 µM 99% | [4]; at 33.0 µM 76% | [4]; at 50.0 µM 88.1% | [4]; at 100.0 µM 98% | [5]; at 33.0 µM 83% | [5]; [17] 78% | [5]; at 50.0 µM 78.6% | [5]; at 100.0 µM 99% | [6]; at 33.0 µM 98% | [6]; at 100.0 µM 99% | [15]; at 100.0 µM 99% | [8]; [16] 91% | [8]; [17] 88% | [8]; at 50.0 µM 76% | [9]; [16] 98% | [9]; at 33.0 µM 91% | [9]; [17] 86% | [9]; at 50.0 µM 81.7% | [9]; at 100.0 µM 98% | [10]; at 100.0 µM 99% | [11]; at 33.0 µM 88% | [11]; at 100.0 µM 98% | [12]; at 33.0 µM 70% | [12]; at 100.0 µM 98% | [13]; [17] 89% | [13]; at 50.0 µM 92.8% | [14]; at 33.0 µM 75% | [14]; at 100.0 µM 98%
